Laboratory results: PubChem BioAssay (NCI)
The panel holds about 83,000 compounds, 20% with a hit somewhere; the sample as a whole holds those more often.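 How to read the values: 0–100, growth inhibition (40 = 60% inhibited); 0, no net growth; -100 to 0, cell death (-40 = 40% of starting cells died; -100 = all dead).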 Values without a mark were called inactive. Active and inactive are the calls of the source. The calls were made as follows: active = growth percent below 10; inactive = the rest.

Key:
Assay in all cases: NCI-60 one-dose screen, 48 h (100 = growth as untreated, 0 = no growth, -100 = all killed)
NCI-H23 lung = settings: 10 µM unless noted
NCI-H226 lung = settings: 10 µM unless noted
NCI-H322M lung = settings: 10 µM unless noted
HOP-62 NSCLC = settings: 10 µM unless noted
NCI-H460 lung = settings: 10 µM unless noted
HOP-92 NSCLC = settings: 10 µM unless noted
NCI-H522 lung = settings: 10 µM unless noted
A549/ATCC NSCLC = settings: 10 µM unless noted
786-0 renal = settings: 10 µM unless noted
COLO 205 colon = settings: 10 µM unless noted
DU-145 prostate = settings: 10 µM unless noted
K-562 leukemia = settings: 10 µM unless noted
MALME-3M melanoma = settings: 10 µM unless noted
MDA-MB-231 breast = settings: 10 µM unless noted
RXF 393 renal = settings: 10 µM unless noted
SF-268 CNS = settings: 10 µM unless noted
SF-295 CNS = settings: 10 µM unless noted
SF-539 CNS = settings: 10 µM unless noted
M14 melanoma = settings: 10 µM unless noted
UACC-257 melanoma = settings: 10 µM

Structure (SMILES) | growth (NCI-H23 lung) | growth (NCI-H226 lung) | growth (NCI-H322M lung) | growth (HOP-62 NSCLC) | growth (NCI-H460 lung) | growth (HOP-92 NSCLC) | growth (NCI-H522 lung) | growth (A549/ATCC NSCLC) | growth (786-0 renal) | growth (COLO 205 colon) | growth (DU-145 prostate) | growth (K-562 leukemia) | growth (MALME-3M melanoma) | growth (MDA-MB-231 breast) | growth (RXF 393 renal) | growth (SF-268 CNS) | growth (SF-295 CNS) | growth (SF-539 CNS) | growth (M14 melanoma) | growth (UACC-257 melanoma) [%]
O=S=Nc1ccc([N+](=O)[O-])cc1 | 95% | 108% | 95% | 89.6% | 102% | 107% | 81.5% | 78.8% | 92.1% | 106% | 84.8% | 75.6% | 96.8% | 95.4% | 111% | 91.8% | 98.9% | 95.4% | 94% | 
OC1CC2c3ccccc3C1c1ccccc12 (configuration not stated) | 101% | 106% | 114% | 108% | 110% | 96.2% | 102% | 100% | 98.9% | 112% | 117% | 111% | 110% | 110% | 111% | 105% | 107% | 108% | 98.4% | 
COc1ccc(/C=C/C(=O)/C=C/c2cc3ccc(Cl)cc3[nH]c2=O)cc1 | 81.1% | 81% | 97.2% | 85.3% | 86.7% | 103% | 82.3% | 93.1% | 94.9% | 90.5% | 88.2% | 53.2% | 107% | 59.4% | 86.9% | 86.5% | 94.8% | 92% | 86.4% | 
COc1cc(-n2nc(C(=O)Nc3ccc(C(=O)O)cc3)nc2-c2ccccc2)cc(OC)c1OC | 97.4% | 103% | 24.5% | 85.1% | 115% | 83.5% | 55.9% | 74.7% | 92.1% | 104% | 70.6% | 100% | 94.2% | 99% | 106% | 92% | 103% | 106% | 100% | 
CC/C=C\C[C@H](O)C/C=C1/C(=O)C(Cl)=C[C@@H]1C/C=C\CCCC(=O)OC | -43.8% (active) | -10.9% (active) | 31.8% | -27.1% (active) | -31.6% (active) | -31.3% (active) | -67.1% (active) | 4.38% (active) | -40.8% (active) | -61.6% (active) | -67.1% (active) | 2.41% (active) | -9.56% (active) | -55.2% (active) | -62.8% (active) | -35% (active) | -19.6% (active) | -4.69% (active) | -32.4% (active) | 
CN1CCN(CCCOc2ccc3nc(Nc4ccc(C(F)(F)F)c(Cl)c4)ccc3c2)CC1 | 38.1% | 54.1% | -5.95% (active) | -21.7% (active) | -40% (active) | 7.32% (active) | -37.8% (active) | 3.9% (active) | -60.9% (active) | -77.9% (active) | 20.1% | -47.2% (active) | -47.1% (active) | -53.3% (active) | 6.61% (active) | 11.5% | -52.8% (active) | -49% (active) | -19.8% (active) | 
O=c1[nH]c(-c2cn(-c3ccc(Cl)cc3)nn2)nc2ccccc12 | 77.6% | 65.5% | 52.4% | 52.5% | 74.7% | 62.9% | 67.8% | 61.2% | 31.9% | 99.2% | 94.6% | 96.6% | 59% | 74.9% |  | 77.9% | 83.6% | 48.2% | 91.4% | 77.9
CCCCCCOc1ccc(C2(Cl)c3ccccc3N(C)c3ccccc32)cc1 | 24.5% | 29.5% | 57.1% | 82.4% | -25.7% (active) | 83.1% | 55.4% | 47.1% | 47.2% | 61.7% | 55.7% | 48.8% | -21.5% (active) | 32.7% | 57% | 49.5% | 28.9% | 89.3% | 12.9% | 
